{"source": "PubChem BioAssay (NCATS)", "note": "Records with an inconclusive call do not appear. Unmarked numbers belong to inactive results. Calls of active or inactive are those of the source. Calls follow the shape of the dose curve; as a rule, active = well fitted cell-killing curve with a large enough effect; inconclusive = small, poorly fitted or top-dose-only effect, or effect the other way, or another doubt; inactive = no such curve, though single readings can be large or run the other way. *1 amine or outer side, *2 acyl side, *3 side chain or, on linkers, in order; H or OH if unused. Where a SMILES comes first, the peptide text is derived from it. Bridges are numbered along the chain shown (N, C = ends). Roman numbers before positions name the chains, in order. [ ]: non-standard residue; d: D form. ξ: configuration not given here. Actinocin(9to1) = Cc1c2oc3c(C)ccc(C(=O)[*:1])c3nc-2c(C(=O)[*:2])c(N)c1=O; ξNMeV = CNC(C(=O)O)C(C)C; ξV = CC(C)C(N)C(=O)O; Sar = CNCC(=O)O", "data": [{"experiment": "Identifying Small Molecule Inhibitors of Pancreatic Cancer Stem Cells (Panc1, Adherent) (AID 1259362); also: potency is read from the fitted curve at half-maximal effect;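 as to viability, % of control: compound exposure lasted 48 h before the viability read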", "details": "Potency: viability; series mostly up to 46.1 µM; viability, % of control: at the top concentration", "from_the_text": "Progenitor-like cancer cells, often referred to as cancer stem cells (CSC), are believed to be the drivers of therapeutic resistance and rapid recurrence. CSCs are postulated to reside in specific niches characterized by low oxygen tension, limited nutrient supply, and high redox load. Selectively targeting CSC, alone or in combination with cytotoxic agents, as a means to produce durable remissions is an appealing concept. Modeling these cells in in vitro setting is an important step in finding new therapies and/or targets. Multiple reports highlight that forcing cells in culture into 3-dimensionaly architectures (spheroids) re-establishes key progenitor-like transcriptional signatures. Pancreatic cancer is among the diseases with the most dismal outlook which is driven, largely, by recurance following front-line therapies. […] In hopes of deriving new insight into the targeting of these pancreatic CSCs we examined three established pancreatic cancer cell lines in cytotoxicity assays versus a collection of approved and investigational drugs. Importantly, we screened these lines as traditional monolayer (2D) and spheroid (3D) formats to gain an appreciation of agents with differential activity.\nMulticellular tumor spheroids from Panc1, MiaPaCa-2, and the primary low-passage tissue culture line SB.06 were seeded in stem cell media (SCM) in nonadherent 6-well plates coated with hydrogel (Corning Life Sciences, Chelmsford, Mass) and pancreatic spheres generated for 14 days before screening. Cells were seeded into 1536-well solid-bottom white tissue culture treated Greiner Bio One Plates (789173-F) using a MultiDrop Combi (Thermofisher Scientific) dispenser and a small sterile cassette. One column was media alone to be used as a :\"no cells\" control. The plates were then covered with sterilized stainless steel gasketed lids from Kalypsys. After allowing cells to attach for 4 hours, 23 nL of test compound or control (negative control DMSO and positive control 9.2 uM Bortezomib-final) were added from a 1536-well polypropylene compound source plate to each well using a 1536 head pin tool from Kalypsys. Cells were then incubated for 48 hours at 37C, 95% relative humidity and 5% CO2. After 48 hours, plates were removed from the incubator and 3 uL of CellTiter-Glo (Promega) was added using an Aurora Flying Reagent Dispenser Bioraptor. Plates were incubated at room temperature for 10 minutes prior to reading the luminescence on the Viewlux (PerkinElmer). The relative luciferase units are used to calculate the percent activity using the activity of DMSO in the cells and no cells columns for normalization of no inhibition and full inhibition respectively.", "units": {"viability, % of control": "%"}, "values": [{"smiles": "CCC1(O)CC2CN(CCc3c([nH]c4ccccc34)[C@@](C(=O)OC)(c3cc4c(cc3OC)N(C=O)[C@H]3[C@](O)(C(=O)OC)[C@H](OC(C)=O)[C@]5(CC)C=CCN6CC[C@]43[C@@H]65)C2)C1", "note": "(some centres not stated)", "Potency": "2.6 nM (active)"}, {"smiles": "CC[C@@H](C(=O)O)C1CC[C@H](C)C([C@@H](C)[C@H](O)[C@H](C)C(=O)[C@H](CC)C2O[C@]3(C=C[C@@H](O)[C@]4(CC[C@@](C)(C5CC[C@](O)(CC)[C@H](C)O5)O4)O3)[C@H](C)C[C@@H]2C)O1", "note": "(some centres not stated)", "Potency": "7430 nM (active)"}, {"smiles": "CCOc1cc2ncc(C#N)c(Nc3ccc(OCc4ccccn4)c(Cl)c3)c2cc1NC(=O)/C=C/CN(C)C", "Potency": "2640 nM (active)"}, {"smiles": "Cc1c2oc3c(C)ccc(C(=O)N[C@@H]4C(=O)NC(C(C)C)C(=O)N5CCC[C@H]5C(=O)N(C)CC(=O)N(C)C(C(C)C)C(=O)O[C@@H]4C)c3nc-2c(C(=O)N[C@@H]2C(=O)NC(C(C)C)C(=O)N3CCC[C@H]3C(=O)N(C)CC(=O)N(C)C(C(C)C)C(=O)O[C@@H]2C)c(N)c1=O", "note": "(some centres not stated) (I: T[ξV]P[Sar][ξNMeV] / II: T[ξV]P[Sar][ξNMeV]; ester I:1-I:C, II:1-II:C; linker I:N-II:N via Actinocin(9to1))", "Potency": "13.2 nM (active)"}, {"smiles": "CC(NC(=O)Cc1cc(F)cc(F)c1)C(=O)NC(C(=O)OC(C)(C)C)c1ccccc1", "note": "(configuration not stated)", "viability, % of control": 135}, {"smiles": "O=c1cc(C2=CC=CC3Sc4ccccc4SC23)oc(N2CCOCC2)c1", "note": "(configuration not stated)", "viability, % of control": 106}, {"smiles": "CN(NC(=O)CC(=O)NN(C)C(=S)c1ccccc1)C(=S)c1ccccc1", "viability, % of control": 112}]}]}
